Laboratory results published in paper PMC9838217, “Structure of SALL4 zinc finger domain reveals link between AT-rich DNA binding and Okihiro syndrome”.
Substitutions are numbered along the chain they refer to.

What was measured:
Assay in all cases: HT-SELEX; high values mean tight binding
Conditions in all cases: protein: recombinant; vector His6-GST; dsDNA, one strand shown
SALL4 ZFC4 WT (HT-SELEX) = biological target: T1, SALL4 ZFC4 WT (HT-SELEX) (Mus musculus, UniProt Q8BX22 870-940)
T1 sequence: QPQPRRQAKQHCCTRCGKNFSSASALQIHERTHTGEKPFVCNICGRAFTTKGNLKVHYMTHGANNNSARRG
Summary of the method: (§1)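 In triplicate selections of up to 6 cycles, purified recombinant mouse SALL4 zinc finger cluster 4 (residues 870–940, 1 µg) was incubated 10 min at room temperature with library DNA (1.5 µg, then 200 ng) in 100 µl of 10 mM Tris–HCl pH 7.5, 50 mM NaCl, poly(dI-dC) and DTT, and complexes were captured on Ni2+ beads, washed and PCR-amplified. Sequencing was done on MiSeq with scanning for 6-mers. The binding signal is each canonical k-mer's read fraction, reported as fold change against the initial random library.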

[1] = biological target: T2, SALL4 ZFC4 R900W (HT-SELEX) (Mus musculus, UniProt Q8BX22 870-940, R900W)
T2 sequence: T1 sequence with R31W
Summary of the method: as §1

[2] = biological target: T3, SALL4 ZFC4 G921D (HT-SELEX) (Mus musculus, UniProt Q8BX22 870-940, G921D)
T3 sequence: T1 sequence with G52D
Summary of the method: as §1

Row | Sequence | binding signal (SALL4 ZFC4 WT (HT-SELEX)) | binding signal [1] | binding signal [2]
1 | ATCATG | 1.38 ± 0.03 fold-change vs cycle 0 | 1.48 ± 0.0158 fold-change vs cycle 0 | 1.4 ± 0.0239 fold-change vs cycle 0
2 | ATGATA | 2.72 ± 0.227 fold-change vs cycle 0 | 2.14 ± 0.0867 fold-change vs cycle 0 | 1.86 ± 0.153 fold-change vs cycle 0
3 | AGACGG | 0.342 ± 0.0181 fold-change vs cycle 0 | 0.409 ± 0.00782 fold-change vs cycle 0 | 0.522 ± 0.0641 fold-change vs cycle 0
4 | CCAGGA | 0.465 ± 0.017 fold-change vs cycle 0 | 0.546 ± 0.0174 fold-change vs cycle 0 | 0.63 ± 0.0152 fold-change vs cycle 0
5 | ACTTTG | 1.14 ± 0.054 fold-change vs cycle 0 | 1.27 ± 0.0366 fold-change vs cycle 0 | 1.24 ± 0.052 fold-change vs cycle 0
6 | TCGCAA | 0.451 ± 0.0135 fold-change vs cycle 0 | 0.483 ± 0.00786 fold-change vs cycle 0 | 0.616 ± 0.0634 fold-change vs cycle 0
7 | ACAGGT | 0.824 ± 0.0401 fold-change vs cycle 0 | 0.95 ± 0.0293 fold-change vs cycle 0 | 0.985 ± 0.0191 fold-change vs cycle 0
8 | CACAAA | 0.978 ± 0.0432 fold-change vs cycle 0 | 1.1 ± 0.0594 fold-change vs cycle 0 | 1.09 ± 0.0653 fold-change vs cycle 0
9 | GACGAA | 0.609 ± 0.00641 fold-change vs cycle 0 | 0.72 ± 0.0219 fold-change vs cycle 0 | 0.7905 ± 0.00753 fold-change vs cycle 0
10 | AGTGTG | 0.745 ± 0.0331 fold-change vs cycle 0 | 0.85 ± 0.0147 fold-change vs cycle 0 | 0.909 ± 0.0296 fold-change vs cycle 0
11 | GAAAAA | 1.86 ± 0.136 fold-change vs cycle 0 | 1.6 ± 0.0749 fold-change vs cycle 0 | 1.47 ± 0.105 fold-change vs cycle 0
12 | CTTCAC | 0.856 ± 0.0564 fold-change vs cycle 0 | 1.04 ± 0.0731 fold-change vs cycle 0 | 1.03 ± 0.0678 fold-change vs cycle 0
13 | CCTTAA | 1.32 ± 0.0558 fold-change vs cycle 0 | 1.49 ± 0.018 fold-change vs cycle 0 | 1.37 ± 0.0901 fold-change vs cycle 0
14 | ATTGAA | 2.11 ± 0.107 fold-change vs cycle 0 | 2.06 ± 0.169 fold-change vs cycle 0 | 1.86 ± 0.169 fold-change vs cycle 0
15 | ATAGTC | 1.25 ± 0.0415 fold-change vs cycle 0 | 1.31 ± 0.0594 fold-change vs cycle 0 | 1.33 ± 0.0589 fold-change vs cycle 0
16 | CAGAGG | 0.463 ± 0.0456 fold-change vs cycle 0 | 0.548 ± 0.0393 fold-change vs cycle 0 | 0.65 ± 0.0673 fold-change vs cycle 0
17 | TCATAA | 3.28 ± 0.256 fold-change vs cycle 0 | 2.06 ± 0.0751 fold-change vs cycle 0 | 1.84 ± 0.154 fold-change vs cycle 0
18 | CCGGAA | 0.325 ± 0.0139 fold-change vs cycle 0 | 0.368 ± 0.0111 fold-change vs cycle 0 | 0.491 ± 0.0897 fold-change vs cycle 0
19 | CCTTGC | 0.381 ± 0.0117 fold-change vs cycle 0 | 0.45 ± 0.00496 fold-change vs cycle 0 | 0.554 ± 0.0487 fold-change vs cycle 0
20 | CGAAGA | 0.723 ± 0.0365 fold-change vs cycle 0 | 0.802 ± 0.0443 fold-change vs cycle 0 | 0.859 ± 0.0315 fold-change vs cycle 0
21 | AATACA | 2.08 ± 0.131 fold-change vs cycle 0 | 1.92 ± 0.0574 fold-change vs cycle 0 | 1.74 ± 0.0979 fold-change vs cycle 0

Row | Sequence | binding signal (SALL4 ZFC4 WT (HT-SELEX)) | binding signal [1] | binding signal [2]
22 | AGTATG | 1.43 ± 0.0699 fold-change vs cycle 0 | 1.49 ± 0.072 fold-change vs cycle 0 | 1.38 ± 0.0928 fold-change vs cycle 0
23 | CTTCTA | 1.36 ± 0.0301 fold-change vs cycle 0 | 1.53 ± 0.0956 fold-change vs cycle 0 | 1.4 ± 0.104 fold-change vs cycle 0
24 | AACCCA | 0.813 ± 0.0466 fold-change vs cycle 0 | 0.894 ± 0.0477 fold-change vs cycle 0 | 0.963 ± 0.0141 fold-change vs cycle 0
25 | AGGATG | 0.903 ± 0.0399 fold-change vs cycle 0 |  | 1.04 ± 0.0274 fold-change vs cycle 0
26 | ATACCA | 1.39 ± 0.0502 fold-change vs cycle 0 |  | 1.35 ± 0.0639 fold-change vs cycle 0
27 | CCACGA | 0.33 ± 0.0384 fold-change vs cycle 0 | 0.407 ± 0.011 fold-change vs cycle 0 | 0.515 ± 0.0508 fold-change vs cycle 0
28 | AGCCAT | 0.592 ± 0.0288 fold-change vs cycle 0 | 0.664 ± 0.00758 fold-change vs cycle 0 | 0.778 ± 0.0611 fold-change vs cycle 0
29 | CATAGA | 1.37 ± 0.0454 fold-change vs cycle 0 |  | 1.34 ± 0.0648 fold-change vs cycle 0
30 | AGCTAA | 1.15 ± 0.044 fold-change vs cycle 0 | 1.26 ± 0.0399 fold-change vs cycle 0 | 1.27 ± 0.0601 fold-change vs cycle 0
31 | TGACAA | 1.16 ± 0.0336 fold-change vs cycle 0 | 1.29 ± 0.0235 fold-change vs cycle 0 | 1.26 ± 0.0515 fold-change vs cycle 0
32 | AAGAGC | 0.752 ± 0.0601 fold-change vs cycle 0 | 0.917 ± 0.0813 fold-change vs cycle 0 | 1.02 ± 0.0502 fold-change vs cycle 0
33 | ATTTGG | 1.02 ± 0.0576 fold-change vs cycle 0 |  | 1.1 ± 0.038 fold-change vs cycle 0
34 | ATCAAA | 1.96 ± 0.105 fold-change vs cycle 0 | 1.83 ± 0.114 fold-change vs cycle 0 | 1.69 ± 0.154 fold-change vs cycle 0
35 | TAAGAA | 2.2 ± 0.0931 fold-change vs cycle 0 |  | 1.87 ± 0.231 fold-change vs cycle 0
36 | AAAACT | 1.7 ± 0.107 fold-change vs cycle 0 |  | 1.57 ± 0.146 fold-change vs cycle 0
37 | CCGTGA | 0.39 ± 0.0265 fold-change vs cycle 0 | 0.468 ± 0.0123 fold-change vs cycle 0 | 0.578 ± 0.0442 fold-change vs cycle 0
38 | ACCAGC | 0.312 ± 0.0135 fold-change vs cycle 0 | 0.369 ± 0.00921 fold-change vs cycle 0 | 0.497 ± 0.0437 fold-change vs cycle 0
39 | GCATAA | 1.13 ± 0.0858 fold-change vs cycle 0 |  | 1.105 ± 0.0098 fold-change vs cycle 0
40 | AATACG | 1.06 ± 0.0521 fold-change vs cycle 0 |  | 1.1 ± 0.0362 fold-change vs cycle 0
41 | CCAATA | 1.24 ± 0.0729 fold-change vs cycle 0 |  | 1.22 ± 0.0438 fold-change vs cycle 0
42 | GGAAGA | 0.939 ± 0.0256 fold-change vs cycle 0 |  | 1.12 ± 0.0151 fold-change vs cycle 0

Row | Sequence | binding signal (SALL4 ZFC4 WT (HT-SELEX)) | binding signal [1] | binding signal [2]
43 | GCTGTA | 0.574 ± 0.0425 fold-change vs cycle 0 | 0.653 ± 0.0229 fold-change vs cycle 0 | 0.75 ± 0.0402 fold-change vs cycle 0
44 | TCATCA | 1.46 ± 0.0322 fold-change vs cycle 0 | 1.56 ± 0.0457 fold-change vs cycle 0 | 1.49 ± 0.0698 fold-change vs cycle 0
45 | CTCAAA | 1.09 ± 0.0723 fold-change vs cycle 0 |  | 1.2 ± 0.0463 fold-change vs cycle 0
46 | GTTACA | 1.35 ± 0.0329 fold-change vs cycle 0 | 1.46 ± 0.0565 fold-change vs cycle 0 | 1.37 ± 0.0864 fold-change vs cycle 0
47 | GATATC | 1.46 ± 0.0542 fold-change vs cycle 0 | 1.45 ± 0.075 fold-change vs cycle 0 | 1.39 ± 0.0375 fold-change vs cycle 0
48 | CTGTAA | 1.29 ± 0.062 fold-change vs cycle 0 | 1.42 ± 0.0769 fold-change vs cycle 0 | 1.33 ± 0.121 fold-change vs cycle 0
49 | CTACTC | 0.863 ± 0.0395 fold-change vs cycle 0 | 0.998 ± 0.0566 fold-change vs cycle 0 | 0.992 ± 0.0109 fold-change vs cycle 0
50 | GCTTTA | 0.998 ± 0.0694 fold-change vs cycle 0 |  | 1.11 ± 0.0337 fold-change vs cycle 0
51 | CCGAAA | 0.495 ± 0.0231 fold-change vs cycle 0 | 0.559 ± 0.0265 fold-change vs cycle 0 | 0.66 ± 0.0717 fold-change vs cycle 0
52 | ACCAAT | 1.25 ± 0.0373 fold-change vs cycle 0 |  | 1.33 ± 0.0543 fold-change vs cycle 0
53 | ACTGAG | 0.855 ± 0.0344 fold-change vs cycle 0 |  | 1.01 ± 0.0137 fold-change vs cycle 0
54 | AAATGG | 1.11 ± 0.029 fold-change vs cycle 0 |  | 1.16 ± 0.0413 fold-change vs cycle 0
55 | CAAATG | 1.063 ± 0.0102 fold-change vs cycle 0 |  | 1.17 ± 0.0276 fold-change vs cycle 0
56 | ATTGTG | 1.1 ± 0.0622 fold-change vs cycle 0 |  | 1.18 ± 0.0673 fold-change vs cycle 0
57 | CATCTC | 0.879 ± 0.041 fold-change vs cycle 0 |  | 1.01 ± 0.0361 fold-change vs cycle 0
58 | CAGTGC | 0.318 ± 0.0186 fold-change vs cycle 0 | 0.355 ± 0.00797 fold-change vs cycle 0 | 0.491 ± 0.0442 fold-change vs cycle 0
59 | ATGGAG | 0.932 ± 0.0365 fold-change vs cycle 0 |  | 1.04 ± 0.0381 fold-change vs cycle 0
60 | AAACCT | 1.23 ± 0.0691 fold-change vs cycle 0 |  | 1.34 ± 0.0704 fold-change vs cycle 0
61 | ACGTAC | 0.714 ± 0.0363 fold-change vs cycle 0 | 0.825 ± 0.0331 fold-change vs cycle 0 | 0.862 ± 0.022 fold-change vs cycle 0
62 | CAAGGC | 0.301 ± 0.0203 fold-change vs cycle 0 | 0.371 ± 0.0118 fold-change vs cycle 0 | 0.492 ± 0.0622 fold-change vs cycle 0
63 | GAGTAA | 1.45 ± 0.0607 fold-change vs cycle 0 | 1.57 ± 0.0835 fold-change vs cycle 0 | 1.43 ± 0.106 fold-change vs cycle 0
